The source of these data is PubChem BioAssay AID626 (Vanderbilt High Throughput Screening Facility, 2007).

In all, about 64,000 compounds went through this assay and about 1,900 (3%) were called active. For the sample, actives were picked, then their nearest neighbours and some compounds at random. Values without a mark were called inactive.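 The calls were made as follows: active = fluorescence rise, raw or as B-score row- and column-corrected plate score, outside the 99.7% band of its plate's samples, either direction; inactive = the rest.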

For this test, the system named is Muscarinic acetylcholine receptor M1. The test is described as follows: direct activation of M1 receptor calcium signal – CHO-M1 cells, Fluo-4 calcium, agonist mode, primary screen (AID 626). The following applies: Fluo-4 calcium fluorescence, at 10 µM, hits give high values.
Regarding `CCOC(=O)c1c(NC(=O)CSc2nnc(CN3CCOCC3)n2C)sc2c1CCCC2`, the B-score is 0.743.

With `CCOC(=O)CSC1=C(C#N)C(c2ccco2)C(C(=O)OCc2ccccc2)=C(C)N1` (centres undefined), the B-score was -0.00433.

Regarding `Cn1c(=O)[nH]c(=O)c2c1nc(NCCCn1ccnc1)n2Cc1cccc(Br)c1`, the B-score was 0.757.

As to `COc1ccccc1NC1=NC(c2ccc(Cl)cc2)N=C(N)N1` (centres undefined), the B-score is 2.75 (active).

For `O=C(c1cn(-c2ccccc2)nc1-c1cccnc1)N1CCCCC1`, the B-score was 0.178.

For `O=C(COc1cccc(-n2cnnn2)c1)NCCC1=CCCCC1`, the B-score is -0.532.

With `CCOC(=O)C1CCN(C(=O)Nc2ccc(Cl)cc2)CC1`, the B-score was 0.00389.

Turning to `Oc1c(C(c2ccco2)N2CCC3(CC2)OCCO3)sc2ncnn12` (centres undefined), the B-score is -0.563.

`Cc1ccccc1NC(=O)CNc1ccccc1N1CCCCC1`: the B-score is 1.11.

With `O=C(CSc1nc2ccccc2o1)N1CCN(c2ccc(Cl)cc2)CC1`, the B-score was 20.1 (active).

With `Cc1ccc(-c2noc(CN3CCN(Cc4ccccc4)CC3)n2)cc1`, the B-score is -0.531.

With `Cc1ccc(S(=O)(=O)NCc2csc(C)n2)c(C)c1`, the B-score was -0.841.

As to `Cc1ccc(-c2c3c(=O)n(C)c(=O)n(C)c3cn2-c2ccccc2O)cc1`, the B-score was 0.252.

In the case of `CC(C)OCCCNc1ncnc2c1[nH]c1ccc(F)cc12`, the B-score was 16.6 (active).

Consider `CCOc1ccc2cc(C#N)c(SCC(=O)OC)nc2c1`, for which the B-score was -0.798.

As to `Cc1ccnc(NC(=O)c2ccc(NC(=O)c3ccco3)cc2)c1`, the B-score is 1.71.

In the case of `Cc1ccc(-c2csc3nnc(SCC(=O)NCc4ccco4)n23)cc1`, the B-score is 0.495.

With `COc1ccccc1-n1nnnc1S(=O)(=O)Cc1ccc(Cl)cc1`, the B-score was 0.986.

With `CCOc1nc(-c2ccc(OC)cc2)ccc1-c1noc(-c2cc(OC)c(OC)c(OC)c2)n1`, the B-score was 9.6 (active).

With `CSc1ccc(Cl)c(C(=O)OCC(=O)N2CC(C)OC(C)C2)c1` (centres undefined), the B-score is -0.691.

On to `O=C(Nc1nc(-c2ccc3c(c2)OCO3)cs1)c1ccncc1`, for which the B-score was 5.34 (active).

`Cc1cc(=O)n2nc(N3CCCC(C(=O)NCCC4=CCCCC4)C3)sc2n1` (centres undefined): the B-score was -0.152.

For `COCCNC(=O)C(c1ccc(C)o1)N(Cc1cccs1)C(=O)c1snc(C(N)=O)c1N` (centres undefined), the B-score is 2.74 (active).

Take `CCOc1cccc(/C(O)=C2/C(=O)C(=O)N(CCOC)C2c2ccncc2)c1` (centres undefined): the B-score was -0.0327.

On to `c1cnn(-c2cc(N3CCOCC3)ncn2)c1`, for which the B-score is -2.54 (active).

For `CC(=O)N(CN1C(=O)C2CC=CCC2C1=O)c1cccc(Cl)c1` (centres undefined), the B-score is -1.96.

Take `CC(=O)N1CCN(C(=O)Nc2cccc(C(F)(F)F)c2)CC1`: the B-score was 1.54.

As to `COc1ccc(C(=O)CSc2nccc(=O)[nH]2)cc1`, the B-score was 1.27.

As to `COc1ccc(CC(=O)Nc2nc3n(n2)C(c2ccccc2)CC(=O)N3)cc1OC` (centres undefined), the B-score is 1.86.

Consider `O=C(NCCN1C(=O)C2C3C=CC(C3)C2C1=O)Nc1ccccn1` (centres undefined), for which the B-score is 0.114.

As to `O=C(Nc1ccon1)c1cccc(Cl)c1`, the B-score is -0.792.

For `O=C(Nc1nc(-c2ccncc2)cs1)C1COc2ccccc2O1` (centres undefined), the B-score was -1.04.

Turning to `Clc1cccc(-c2nc3nc4ccccc4nc3n2Cc2ccco2)c1`, the B-score is 2.1.

As to `COc1cccc(OCCOc2cccc(/C=N/n3cnnc3)c2)c1`, the B-score is 0.112.

In the case of `CCNS(=O)(=O)c1ccc(NC(=O)Nc2cccc(OC)c2)cc1`, the B-score was 2.45.

Regarding `O=C(CSc1nnc(-c2ccco2)n1-c1ccccc1)NCCc1ccccc1`, the B-score is 0.164.

For the compound `COc1ccccc1Nc1nc(N)nc(CN(C)C2CCCCC2)n1`, the B-score was 0.169.

For `Cc1cccc(C)c1NC(=O)N1CC=C(n2c(=O)[nH]c3ccccc32)CC1`, the B-score is 1.14.

As for `Cc1ccc(Cc2nc(-c3cccc(C)c3)no2)cc1`, the B-score is -0.177.

Turning to `Clc1ccc(CSc2nnc([C@@H]3CCCN3)o2)cc1`, the B-score was -0.196.

In the case of `CCCS(=O)(=O)N1CCC(C(=O)NCCc2ccc(OC)c(OC)c2)CC1`, the B-score was -0.16.

For `Cc1nc2c(c(=O)n1Cc1ccco1)c1nc3ccccc3nc1n2Cc1ccccc1`, the B-score was -1.33.

On to `COCCn1c(CN2CCC(Cc3ccccc3)CC2)nc2c1c(=O)n(C)c(=O)n2C`, for which the B-score is 3.45 (active).

Take `COc1cccc(-n2cc3c(c2-c2ccccc2)c(=O)n(C)c(=O)n3C)c1`: the B-score is 7.45 (active).

On to `CC1=NC2(CCCc3c2no[n+]3[O-])N(O)C1(C)C` (centres undefined), for which the B-score was -0.303.

For `N#CC1=C(N)C(C#N)(C#N)[C@H](c2ccsc2)[C@H]2COCC=C12`, the B-score is 3.35 (active).

Take `O=C(CSc1nnc(Cn2cnc3ccccc32)o1)c1ccccc1`: the B-score is 2.49 (active).

On to `Cc1cccn2c(=O)c3cc(C(=O)NCc4ccccn4)n(C)c3nc12`, for which the B-score is -0.541.

Take `c1n[nH]c(NCc2ccc3c(c2)OCO3)n1`: the B-score is 2.68 (active).

On to `CCOC(=O)N1CCN(C(=O)CSc2nnc(-c3c[nH]c4ccccc34)n2CCOC)CC1`, for which the B-score is 0.791.

Consider `Cc1nnc(SCC(=O)NCc2cccs2)[nH]c1=O`, for which the B-score was 0.134.

Take `CCN(CC)c1ccc2oc(=O)c(C)nc2c1`: the B-score was 19.1 (active).

`Cc1cc(C(F)(F)F)c(C#N)c(SCC(=O)NC2CC2)n1`: the B-score is 0.0289.

Take `C/C(=C(\C#N)C(=O)NCCCN1CCOCC1)N(C)C`: the B-score is 0.122.

As for `CNC(=O)c1c(NC(=O)c2ccc(S(=O)(=O)N3CCOCC3)cc2)sc2c1CCC2`, the B-score is -0.0829.

For `Cc1ccccc1CN1CCN(C(=O)c2cccc(F)c2)CC1`, the B-score is -0.152.

Regarding `CCCN(CCC)CCNC(=O)c1cc2c(C)nc3ccccc3c2o1`, the B-score is -0.845.

For `Cc1ccccc1Nc1nnc(C)c(=O)[nH]1`, the B-score is -0.209.

`CCOC(=O)c1ccc(NC(=O)CSc2nnc(COc3ccccc3OC)n2C)cc1`: the B-score is 0.692.

Regarding `CCC(C)NC(=O)C1CCC(=O)N1Cc1ccc(C)cc1` (centres undefined), the B-score is -0.196.

Turning to `CCOc1ccc(C2C(C(=O)O)c3ccccc3C(=O)N2CCN2CCOCC2)cc1` (centres undefined), the B-score is 0.0396.

Regarding `O=C(CC1NCCNC1=O)Nc1ccc(Oc2ccccc2)cc1` (centres undefined), the B-score was 1.02.

With `COc1ccccc1Oc1ccc(S(=O)(=O)Nc2cccnc2)cc1`, the B-score is 14.6 (active).

As to `COc1cccc(N2C(=O)C3CCCN3C2c2ccc(F)cc2)c1` (centres undefined), the B-score was -0.0377.

As for `Cc1cc(Nc2cccc(F)c2)n2ncnc2n1`, the B-score was 1.22.

With `COc1ccc(-c2cn3ccsc3n2)cc1`, the B-score was 0.708.

With `CC(=O)N1CCN(C(=O)c2cccc(S(=O)(=O)Nc3ccc(C)cc3)c2)CC1`, the B-score was 0.272.

Regarding `O=C(O)CCC(=O)NCc1ccc2[nH]c3c(c2c1)CCCC3`, the B-score was 1.3.

As to `COc1ccc(-c2nn(-c3ccccc3)cc2C(=O)Nc2nc(CC(C)=O)ns2)cc1`, the B-score is 0.649.

Turning to `COC(=O)c1cn(C)c2ccc(S(=O)(=O)N3CC(C)CC(C)C3)cc2c1=O` (centres undefined), the B-score is -0.784.

For `COc1ccc(CN(C(=O)c2cccs2)c2nccs2)cc1OC`, the B-score was -0.233.

As to `CCCN1CC=C2C(C#N)=C(N)C(C#N)(C#N)C(c3cc(OC)ccc3OC)C2C1` (centres undefined), the B-score was 47 (active).

Turning to `O=C(Cn1cc(C(=O)c2cccs2)c2ccccc21)NCc1cccs1`, the B-score was 5.61 (active).

`COc1ccc(S(=O)(=O)N2CCCCC2)cc1Br`: the B-score was -0.037.

Regarding `CC(C)c1nc2oc3c(N4CCN(C)CC4)ncnc3c2c2c1CCC2`, the B-score was 0.376.

For the compound `CC(Nc1nc(N2CCCC2)nc2ccccc12)c1ccccc1` (centres undefined), the B-score is 0.0749.

As to `c1ccc(-c2oc3ncnc(N4CCOCC4)c3c2-c2ccccc2)cc1`, the B-score is -0.65.

For the compound `O=C(CC(Cc1ccccc1)C(=O)O)NCCc1ccc2c(c1)OCO2` (centres undefined), the B-score is -0.0151.

As for `CCOc1ccc(S(=O)(=O)N(CC(=O)O)c2ccccc2)cc1`, the B-score is 0.254.

On to `O=C(c1ccccc1)c1cccn1CC(=O)N1CCN(c2ccc(F)cc2)CC1`, for which the B-score was -0.56.

For the compound `COc1ccc2[nH]c(=O)c(CN(CC3CCCO3)C(=O)Nc3ccccc3)cc2c1` (centres undefined), the B-score is 2.9 (active).

As to `COC(=O)c1cn(CC(=O)NCc2cccs2)c2ccccc12`, the B-score is -0.913.

`O/N=C1\CC2(Cc3nonc31)OCCO2`: the B-score is -0.542.

In the case of `Cc1cc(NC(=O)COc2ccc(Cl)cc2Cl)n(CCC#N)n1`, the B-score was -2.93 (active).

On to `CCOC(=O)c1c(N)c(C#N)nn1-c1ccccc1C(=O)OC`, for which the B-score is -0.00838.

On to `O=C(Nc1ccccc1C(=O)N1CCOCC1)C1CCC(=O)N1C1CCCC1` (centres undefined), for which the B-score was 0.307.

Turning to `Cc1noc(C)c1CSc1nc2cc(S(=O)(=O)N3CCOCC3)ccc2o1`, the B-score is -0.0272.

For the compound `COc1cc(C(=O)Nc2nccs2)cc(OC)c1OC`, the B-score was 1.84.

For `Cc1cccc2cc(CN(Cc3cccs3)C(c3nnnn3C3CCCC3)C(C)C)c(=O)[nH]c12` (centres undefined), the B-score was -0.692.

On to `CCOc1cc(C(=S)N2CCOCC2)ccc1O`, for which the B-score is 0.0946.

On to `CCOc1cc(/C=N/O)cc(Br)c1OC`, for which the B-score was 0.00429.

Consider `COc1ncnc2c1N=C1CC(C)(C)CC(N)=C1S2`, for which the B-score was 39.7 (active).

For `CC(=O)c1ccc(N2C(=NC(=O)C(C)C)SC3CS(=O)(=O)CC32)cc1` (centres undefined), the B-score was -0.587.

Take `O=C(Nc1cccc(C(=O)N2CCCC2)c1)c1ccccc1`: the B-score was 0.113.
